Of roughly 7,900 targets only a part is listed; those with a hit were picked by preference. About 0.6% of all pairs of compound and target were hits.
Key:
Experiment in all cases: log2 fold change, soluble protein after heating vs DMSO (PISA); higher = thermal stabilisation; K562 cells, 10 uM, 30 min; active = over 0.2 and 3.5 SD of the protein, either way, in both replicates (recomputed)
[1] = compound: CC[C@@H]1C(=O)N(C)c2cnc(Nc3ccc(C(=O)NC4CCN(C)CC4)cc3OC)nc2N1C1CCCC1
Procedure, shortened: (§1)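 K562 cells (2×10^6 cells/mL) were treated with 10 μM compound for 30 min, and aliquots were heated for 3 min over 48°C-58°C. Pooled aliquots were extracted in PBS with 0.5% NP-40 at 4°C, and the supernatant after 21,000xg for 90 min was measured by TMTpro 16plex LC-MS/MS with channel sums equalised. Reported thermal stability, relative to control samples and from duplicates, is a log2 fold change.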

[2] = compound: CC[C@@H]1C(=O)N(C)c2cnc(Nc3ccc(C(=O)N[C@H]4CC[C@H](N5CCN(CC6CC6)CC5)CC4)cc3OC)nc2N1C(C)C [volasertib]
Procedure, shortened: as §1

[3] = compound: CC[C@H](C)N1C=C(C2=C(C=C(C=C21)C3=CN=C(C=C3)N4CCNCC4)C(=O)NCC5=C(C=C(NC5=O)C)C)C
Procedure, shortened: as §1

[4] = compound: CC[C@H](C)[C@@H](C(=O)N[C@@H]([C@@H](C)O)C(=O)N[C@@H](CC(C)C)C(=O)[C@]1(CO1)C)NC(=O)[C@H]([C@@H](C)CC)N(C)C(=O)C [epoxomicin]
Procedure, shortened: as §1

[5] = compound: CCn1c(C(=O)N(C2CC2)C2CC2)cc2c3c(ncn3C)c(Nc3cc(C)n(C)n3)nc21
Procedure, shortened: as §1

[6] = compound: CCn1cc(-c2ccnc3[nH]c(-c4cccc(CN(C)C)c4)cc23)c(-c2ccc(NC(=O)N(C)C)cc2)n1
Procedure, shortened: as §1

[7] = compound: CN(C)CC(=O)Nc1ccc2[nH]c(=O)c3ccccc3c2c1
Procedure, shortened: as §1

[8] = compound: CN(CCOC1=CC=C(C=C1)C[C@H]2C(=O)NC(=O)S2)C3=CC=CC=N3 (racemic) [rosiglitazone]
Procedure, shortened: as §1

[9] = compound: CN1C2=C(C3=C1C(=O)N(N=C3)CC4=CC(=CC=C4)N)SC(=C2)S(=O)C
Procedure, shortened: as §1

[10] = compound: CN1CCC(CNc2ccc3ncc(-c4cccc(OC(F)(F)F)c4)n3n2)CC1
Procedure, shortened: as §1

[11] = compound: CN1CCN(CCOc2cc(OC3CCOCC3)c3c(Nc4c(Cl)ccc5c4OCO5)ncnc3c2)CC1 [saracatinib]
Procedure, shortened: as §1

[12] = compound: CN1CCN(c2nc(C3=C(c4c[nH]c5ccccc45)C(=O)NC3=O)c3ccccc3n2)CC1 [sotrastaurin]
Procedure, shortened: as §1

[13] = compound: CN1CC[C@H](c2c(O)cc(O)c3c(=O)cc(-c4ccccc4Cl)oc23)[C@H](O)C1 [alvocidib]
Procedure, shortened: as §1

[14] = compound: CN1CCc2c(c3ccccc3n2Cc2ccc(C(=O)NO)cc2)C1 [Tubastatin A]
Procedure, shortened: as §1

[15] = compound: CNC(=O)C1=CC=CC=C1NC2=NC(=NC=C2Cl)NC3=C(C=C(C=C3)N4CCOCC4)OC
Procedure, shortened: as §1

[16] = compound: CNC(=O)c1ccc(Nc2ncc(C(F)(F)F)c(NCc3nccnc3N(C)S(C)(=O)=O)n2)cc1 [defactinib]
Procedure, shortened: as §1

[17] = compound: CNCc1ccc(-c2[nH]c3cc(F)cc4c3c2CCNC4=O)cc1 [rucaparib]
Procedure, shortened: as §1

[18] = compound: CNc1nc(-c2ccc3c(N)n[nH]c3c2)cc(N2C[C@@H](C(=O)NC3CCCCC3)CC[C@H]2C)n1
Procedure, shortened: as §1

[19] = compound: COC(=O)N[C@@H](C)CNc1nccc(-c2cn(C(C)C)nc2-c2cc(Cl)cc(NS(C)(=O)=O)c2F)n1 [encorafenib]
Procedure, shortened: as §1

[20] = compound: COC(=O)[C@H](CCSC)NC(=O)C1=C(C=C(C=C1)NC[C@H](CS)N)C2=CC=CC=C2
Procedure, shortened: as §1

Measured: log2 fold change

IRAK4 (UniProt Q9NWZ3)
Chain of UniProt Q9NWZ3 (Q9NWZ3 whole entry, looked up): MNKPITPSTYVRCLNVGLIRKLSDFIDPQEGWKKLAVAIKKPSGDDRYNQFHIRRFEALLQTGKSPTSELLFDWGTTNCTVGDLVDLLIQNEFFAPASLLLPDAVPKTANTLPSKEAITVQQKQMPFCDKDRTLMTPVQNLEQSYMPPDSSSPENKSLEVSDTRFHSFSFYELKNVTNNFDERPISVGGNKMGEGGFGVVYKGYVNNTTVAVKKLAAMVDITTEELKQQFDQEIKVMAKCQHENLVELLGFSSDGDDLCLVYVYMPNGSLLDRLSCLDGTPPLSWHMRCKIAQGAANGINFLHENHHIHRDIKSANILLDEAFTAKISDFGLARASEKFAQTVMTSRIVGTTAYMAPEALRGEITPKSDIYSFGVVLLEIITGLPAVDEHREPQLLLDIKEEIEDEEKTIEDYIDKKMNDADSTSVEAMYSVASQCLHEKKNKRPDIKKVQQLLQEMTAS
inactive: [1] -0.138 | [2] -0.299 | [3] 0.048 | [4] 0.038 | [5] -0.092 | [6] -0.033 | [7] 0.061 | [8] 0.042 | [9] 0.029 | [10] 0.013 | [11] -0.026 | [12] -0.061 | [13] -0.106 | [14] 0.006 | [15] 0.162 | [16] -0.022 | [17] 0.076 | [18] 0.01 | [19] 0.006 | [20] -0.071

ILF3 isoform 7 (UniProt Q12906)
Chain of UniProt Q12906 (Q12906 whole entry, looked up): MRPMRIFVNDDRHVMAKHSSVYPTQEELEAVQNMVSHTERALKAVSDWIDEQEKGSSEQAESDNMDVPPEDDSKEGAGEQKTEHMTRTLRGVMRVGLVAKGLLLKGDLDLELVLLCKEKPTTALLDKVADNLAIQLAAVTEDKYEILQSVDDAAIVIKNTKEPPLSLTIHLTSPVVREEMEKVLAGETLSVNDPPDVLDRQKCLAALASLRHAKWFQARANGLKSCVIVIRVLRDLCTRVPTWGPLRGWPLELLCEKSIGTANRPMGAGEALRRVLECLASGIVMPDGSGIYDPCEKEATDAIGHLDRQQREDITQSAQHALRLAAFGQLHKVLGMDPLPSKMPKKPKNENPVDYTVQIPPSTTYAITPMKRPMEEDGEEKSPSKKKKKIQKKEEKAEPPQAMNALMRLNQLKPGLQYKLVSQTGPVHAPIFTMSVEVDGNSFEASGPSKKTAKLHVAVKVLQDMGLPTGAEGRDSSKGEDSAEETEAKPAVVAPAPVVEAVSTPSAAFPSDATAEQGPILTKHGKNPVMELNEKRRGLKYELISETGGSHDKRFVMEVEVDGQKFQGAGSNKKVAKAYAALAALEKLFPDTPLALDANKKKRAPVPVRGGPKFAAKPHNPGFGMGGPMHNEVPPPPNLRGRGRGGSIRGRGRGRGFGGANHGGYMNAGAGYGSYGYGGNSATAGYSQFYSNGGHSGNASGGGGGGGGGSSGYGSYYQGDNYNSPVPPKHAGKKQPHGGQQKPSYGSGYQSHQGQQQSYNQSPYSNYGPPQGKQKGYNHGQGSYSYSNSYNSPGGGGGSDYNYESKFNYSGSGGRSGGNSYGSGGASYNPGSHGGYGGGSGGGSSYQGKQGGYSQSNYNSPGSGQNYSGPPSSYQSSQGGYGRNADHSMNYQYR
inactive: [1] 0.348 | [2] 0.356 | [3] -0.021 | [4] -0.185 | [5] -0.02 | [6] 0.135 | [7] -0.101 | [8] -0.095 | [9] 0.146 | [10] 0.231 | [11] 0.001 | [12] 0.087 | [13] 0.362 | [14] -0.044 | [15] 0.03 | [17] 0.202 | [18] -0.003 | [19] 0.032 | [20] 0
active: [16] 0.554

LTN1 isoform 3 (UniProt O94822)
Chain of UniProt O94822 (O94822 whole entry, looked up): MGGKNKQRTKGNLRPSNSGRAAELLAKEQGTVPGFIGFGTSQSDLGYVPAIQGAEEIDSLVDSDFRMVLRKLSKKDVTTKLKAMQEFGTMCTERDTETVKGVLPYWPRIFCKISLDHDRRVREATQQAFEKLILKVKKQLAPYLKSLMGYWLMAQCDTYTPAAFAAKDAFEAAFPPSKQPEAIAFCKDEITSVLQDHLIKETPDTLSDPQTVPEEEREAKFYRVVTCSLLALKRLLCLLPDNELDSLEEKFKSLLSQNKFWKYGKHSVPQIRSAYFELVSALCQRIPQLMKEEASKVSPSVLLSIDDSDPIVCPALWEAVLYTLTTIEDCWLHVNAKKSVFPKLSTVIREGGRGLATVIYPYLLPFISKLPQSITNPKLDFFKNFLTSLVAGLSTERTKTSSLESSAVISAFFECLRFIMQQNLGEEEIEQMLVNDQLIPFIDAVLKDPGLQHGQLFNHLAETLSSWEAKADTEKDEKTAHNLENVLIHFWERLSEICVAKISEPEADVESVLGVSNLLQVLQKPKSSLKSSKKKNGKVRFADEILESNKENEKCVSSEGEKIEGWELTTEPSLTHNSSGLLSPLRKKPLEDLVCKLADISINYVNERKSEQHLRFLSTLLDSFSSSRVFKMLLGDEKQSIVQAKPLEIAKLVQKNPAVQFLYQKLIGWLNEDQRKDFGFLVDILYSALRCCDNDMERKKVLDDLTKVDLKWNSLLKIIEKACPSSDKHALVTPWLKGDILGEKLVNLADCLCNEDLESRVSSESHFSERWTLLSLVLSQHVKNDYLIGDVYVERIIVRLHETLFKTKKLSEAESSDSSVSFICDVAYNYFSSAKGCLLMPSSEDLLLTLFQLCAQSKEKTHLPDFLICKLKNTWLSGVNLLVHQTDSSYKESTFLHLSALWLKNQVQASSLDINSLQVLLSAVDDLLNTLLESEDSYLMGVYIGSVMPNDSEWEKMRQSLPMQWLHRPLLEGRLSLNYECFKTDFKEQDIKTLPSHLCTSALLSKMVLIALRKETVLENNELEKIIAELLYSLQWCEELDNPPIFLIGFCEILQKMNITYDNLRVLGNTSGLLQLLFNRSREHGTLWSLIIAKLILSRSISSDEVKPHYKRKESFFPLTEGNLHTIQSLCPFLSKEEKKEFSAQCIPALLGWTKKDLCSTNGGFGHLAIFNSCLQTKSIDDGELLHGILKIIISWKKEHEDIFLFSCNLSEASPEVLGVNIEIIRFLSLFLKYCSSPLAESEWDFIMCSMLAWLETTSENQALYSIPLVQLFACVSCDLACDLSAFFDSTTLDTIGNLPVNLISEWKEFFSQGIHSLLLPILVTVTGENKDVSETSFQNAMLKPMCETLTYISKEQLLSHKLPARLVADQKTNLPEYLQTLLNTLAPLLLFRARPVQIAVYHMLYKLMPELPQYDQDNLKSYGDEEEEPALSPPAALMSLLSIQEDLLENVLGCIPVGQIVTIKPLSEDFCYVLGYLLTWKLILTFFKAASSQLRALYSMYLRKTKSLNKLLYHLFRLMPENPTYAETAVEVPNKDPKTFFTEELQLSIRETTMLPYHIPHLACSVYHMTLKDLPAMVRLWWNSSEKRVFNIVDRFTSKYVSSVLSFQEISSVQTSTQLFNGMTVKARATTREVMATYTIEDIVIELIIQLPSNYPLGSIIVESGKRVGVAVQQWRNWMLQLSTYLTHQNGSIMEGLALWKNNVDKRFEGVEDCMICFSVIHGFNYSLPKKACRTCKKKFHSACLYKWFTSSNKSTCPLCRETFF
inactive: [1] -0.16 | [3] 0.079 | [4] -0.012 | [5] -0.075 | [6] -0.019 | [7] 0.043 | [8] 0.05 | [9] 0.06 | [11] -0.016 | [12] -0.114 | [13] -0.042 | [14] 0.196 | [15] 0.01 | [16] -0.114 | [17] 0.158 | [18] -0.012 | [19] 0.047 | [20] -0.057
active: [2] -0.459 | [10] -0.498

LEMD3 (UniProt Q9Y2U8)
active: [2] -0.324
inactive: [1] -0.096 | [3] -0.063 | [4] 0.095 | [5] -0.076 | [6] 0.003 | [7] 0.123 | [8] -0.03 | [9] -0.016 | [10] -0.081 | [11] -0.014 | [12] 0.013 | [13] -0.057 | [14] 0.062 | [15] 0.068 | [16] -0.111 | [17] 0.027 | [18] 0.039 | [19] 0.026 | [20] -0.075

MGST1 (UniProt P10620)
inactive: [1] 0.037 | [2] 0.039 | [3] -0.043 | [4] 0.003 | [5] -0.025 | [6] -0.158 | [7] 0.012 | [8] -0.037 | [9] -0.079 | [10] 0.086 | [11] 0.042 | [12] -0.013 | [13] 0.01 | [14] -0.174 | [15] 0.009 | [16] -0.037 | [17] 0.003 | [18] 0.021 | [19] -0.147 | [20] 0.018

MAP2K3 isoform 3 (UniProt P46734)
inactive: [1] -0.041 | [2] -0.17 | [3] 0.09 | [4] -0.035 | [5] -0.017 | [6] 0.039 | [7] 0.038 | [8] 0.018 | [9] -0.054 | [10] -0.121 | [11] 0.024 | [12] 0.017 | [13] -0.029 | [14] -0.045 | [15] -0.025 | [16] -0.063 | [17] 0.058 | [18] -0.061 | [19] -0.02 | [20] 0.003

IL10RB (UniProt Q08334)
Chain of UniProt Q08334 (Q08334 whole entry, looked up): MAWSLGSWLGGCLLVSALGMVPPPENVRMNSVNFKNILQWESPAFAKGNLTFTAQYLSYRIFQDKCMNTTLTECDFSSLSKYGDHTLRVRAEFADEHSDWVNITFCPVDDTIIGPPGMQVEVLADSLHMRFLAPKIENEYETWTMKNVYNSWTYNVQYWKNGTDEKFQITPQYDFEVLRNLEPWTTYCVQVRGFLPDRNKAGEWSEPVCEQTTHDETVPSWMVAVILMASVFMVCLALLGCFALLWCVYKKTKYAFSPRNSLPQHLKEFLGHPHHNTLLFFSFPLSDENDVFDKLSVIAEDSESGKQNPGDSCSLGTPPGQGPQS
inactive: [1] 0.045 | [2] -0.086 | [3] 0.05 | [4] 0.056 | [5] -0.089 | [6] -0.247 | [7] -0.018 | [8] 0.087 | [9] 0.007 | [10] 0.084 | [11] 0.107 | [12] -0.021 | [14] 0.022 | [15] -0.121 | [16] -0.042 | [17] 0.015 | [18] -0.005 | [19] -0.093 | [20] 0.026

LIMD1 (UniProt Q9UGP4)
inactive: [1] -0.055 | [3] 0.042 | [4] -0.018 | [5] 0.026 | [6] 0.002 | [7] 0.015 | [8] 0.064 | [9] -0.028 | [10] -0.043 | [11] 0.074 | [12] -0.011 | [13] -0.03 | [14] -0.034 | [15] -0.029 | [16] -0.03 | [17] -0.008 | [18] -0.01 | [19] 0.004 | [20] 0.004
active: [2] -0.245

KPNA4 (UniProt O00629)
inactive: [1] -0.008 | [2] -0.251 | [3] 0.033 | [4] -0.008 | [5] 0.038 | [6] 0.029 | [7] 0 | [8] 0.01 | [9] -0.066 | [10] -0.052 | [11] 0.013 | [12] 0.032 | [13] -0.085 | [14] -0.017 | [15] -0.052 | [16] -0.095 | [17] -0.117 | [18] 0 | [19] 0.016 | [20] 0.015

LRRFIP1 (UniProt Q32MZ4)
Chain of UniProt Q32MZ4 (Q32MZ4 whole entry, looked up): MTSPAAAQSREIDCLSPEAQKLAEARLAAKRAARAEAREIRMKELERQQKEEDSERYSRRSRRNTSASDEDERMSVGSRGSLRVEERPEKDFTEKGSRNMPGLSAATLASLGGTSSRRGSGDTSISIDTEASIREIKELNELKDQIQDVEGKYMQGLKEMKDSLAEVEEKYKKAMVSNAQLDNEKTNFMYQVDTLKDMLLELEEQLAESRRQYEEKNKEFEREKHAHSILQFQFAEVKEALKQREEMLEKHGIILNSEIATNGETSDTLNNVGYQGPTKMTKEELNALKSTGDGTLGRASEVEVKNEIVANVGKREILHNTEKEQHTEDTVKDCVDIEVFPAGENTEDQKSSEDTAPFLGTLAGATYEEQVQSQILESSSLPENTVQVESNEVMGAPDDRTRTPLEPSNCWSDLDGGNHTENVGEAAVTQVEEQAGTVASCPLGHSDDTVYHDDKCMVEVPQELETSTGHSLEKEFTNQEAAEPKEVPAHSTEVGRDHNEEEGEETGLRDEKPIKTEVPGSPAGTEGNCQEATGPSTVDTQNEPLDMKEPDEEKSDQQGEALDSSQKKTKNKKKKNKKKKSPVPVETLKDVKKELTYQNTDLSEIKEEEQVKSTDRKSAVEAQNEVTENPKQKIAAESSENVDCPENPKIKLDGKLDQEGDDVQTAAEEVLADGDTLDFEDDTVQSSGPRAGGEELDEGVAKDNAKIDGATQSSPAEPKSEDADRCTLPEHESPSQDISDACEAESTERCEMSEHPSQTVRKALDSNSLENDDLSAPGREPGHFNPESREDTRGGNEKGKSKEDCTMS
inactive: [1] 0.06 | [2] 0.099 | [3] -0.075 | [4] -0.019 | [5] 0.019 | [6] 0.028 | [7] -0.004 | [8] -0.007 | [9] 0.011 | [10] 0.013 | [11] 0.017 | [12] 0.047 | [13] 0.014 | [14] -0.005 | [15] -0.009 | [16] -0.01 | [17] -0.01 | [18] -0.034 | [19] -0.019 | [20] 0.022

LMNA (UniProt P02545)
inactive: [1] 0.008 | [2] -0.15 | [3] 0.01 | [4] -0.014 | [5] -0.022 | [6] 0.057 | [7] 0.009 | [8] -0.025 | [9] -0.006 | [10] 0 | [11] 0.041 | [12] -0.083 | [14] -0.033 | [15] 0.003 | [16] -0.121 | [17] -0.08 | [18] -0.138 | [19] -0.019 | [20] 0.042
active: [13] -0.214

MAPKAPK5 (UniProt Q8IW41)
inactive: [1] 0.009 | [2] -0.007 | [3] -0.023 | [4] 0.045 | [5] -0.092 | [6] -0.132 | [7] -0.123 | [8] -0.046 | [9] -0.112 | [10] -0.033 | [11] 0.008 | [12] -0.028 | [13] 0.062 | [14] 0.036 | [15] -0.02 | [16] -0.032 | [17] 0.095 | [18] -0.039 | [19] -0.016 | [20] 0

MFGE8 (UniProt Q08431)
Chain of UniProt Q08431 (Q08431 whole entry, looked up): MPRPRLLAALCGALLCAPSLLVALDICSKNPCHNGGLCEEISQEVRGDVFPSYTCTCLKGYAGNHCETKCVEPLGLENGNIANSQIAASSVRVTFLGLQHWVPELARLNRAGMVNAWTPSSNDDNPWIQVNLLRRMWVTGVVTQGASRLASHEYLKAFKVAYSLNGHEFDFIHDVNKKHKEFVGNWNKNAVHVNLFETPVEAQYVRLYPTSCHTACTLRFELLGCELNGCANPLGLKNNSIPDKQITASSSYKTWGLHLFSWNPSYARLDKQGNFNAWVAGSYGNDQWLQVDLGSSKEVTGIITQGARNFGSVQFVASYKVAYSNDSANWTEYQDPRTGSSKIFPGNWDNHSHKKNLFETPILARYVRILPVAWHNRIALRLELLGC
inactive: [1] 0.061 | [2] 0.362 | [3] -0.007 | [4] -0.003 | [5] 0.063 | [6] -0.057 | [7] -0.103 | [8] -0.092 | [9] 0.114 | [10] 0.098 | [11] -0.171 | [12] -0.013 | [13] 0.034 | [14] 0.08 | [15] 0.066 | [16] 0.099 | [17] -0.043 | [18] -0.018 | [19] 0.037 | [20] -0.023

MICOS13 (UniProt Q5XKP0)
active: [10] -0.579
inactive: [1] -0.132 | [2] -0.181 | [3] 0.025 | [4] 0.023 | [5] -0.023 | [6] -0.043 | [7] 0.026 | [8] 0.011 | [9] -0.044 | [11] 0.039 | [12] 0.01 | [13] -0.001 | [14] 0 | [15] 0.005 | [16] -0.07 | [17] -0.041 | [18] -0.017 | [19] -0.028 | [20] -0.005

MFSD1 isoform 6 (UniProt Q9H3U5)
inactive: [1] -0.022 | [2] 0.053 | [3] -0.01 | [4] 0 | [5] -0.023 | [6] -0.069 | [7] -0.025 | [8] -0.016 | [10] -0.012 | [12] -0.041 | [13] 0.022 | [14] -0.039 | [15] 0.066 | [16] 0.046 | [17] -0.014 | [19] -0.028 | [20] -0.004

LAMP2 isoform 2 (UniProt P13473)
Chain of UniProt P13473 (P13473 whole entry, looked up): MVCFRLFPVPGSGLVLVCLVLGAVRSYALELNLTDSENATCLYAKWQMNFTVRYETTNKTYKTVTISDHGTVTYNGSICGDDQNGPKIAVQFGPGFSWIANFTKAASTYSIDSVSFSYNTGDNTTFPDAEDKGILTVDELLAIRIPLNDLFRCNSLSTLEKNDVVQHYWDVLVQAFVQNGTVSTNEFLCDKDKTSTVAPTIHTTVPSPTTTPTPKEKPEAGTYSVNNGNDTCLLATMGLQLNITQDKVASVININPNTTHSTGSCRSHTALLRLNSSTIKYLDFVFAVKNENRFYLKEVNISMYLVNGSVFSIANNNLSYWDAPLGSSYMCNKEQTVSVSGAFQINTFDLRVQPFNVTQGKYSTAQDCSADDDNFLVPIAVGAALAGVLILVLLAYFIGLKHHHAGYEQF
active: [10] -0.485
inactive: [1] -0.137 | [2] -0.081 | [3] -0.078 | [4] -0.016 | [5] 0.028 | [6] -0.01 | [7] 0.012 | [8] -0.035 | [9] -0.112 | [11] 0.24 | [13] -0.026 | [14] 0.021 | [15] 0.027 | [16] 0.078 | [17] 0.024 | [18] -0.192 | [19] 0.043 | [20] -0.017

Source: the supplement of paper PMC10849652
